Laboratory results from the supplement of paper PMC8371130.
Counter-ions that a name gives are not always drawn.

System: HL-1
Assay: relative cell viability (CellTiter-Glo) vs DMSO control (% of DMSO control); higher = more viable cells
Method in brief: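 HL-1 mouse atrial cardiomyocytes were plated in 384-well plates at 1000 cells per well together with compounds at 40, 200, 1000 or 5000 nM in 0.01% DMSO. One day later, cells went to a hypoxic workstation (1% O2) for 48 h, then were reoxygenated for 24 h in a normal incubator, or stayed in normoxia for the same time. Cell viability was read by CellTiter-Glo luminescence and normalised to vehicle-treated control cells.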

[1] = oxygen condition: hypoxia 48 h (1% O2) + reoxygenation 24 h, 40 nM
[2] = oxygen condition: hypoxia 48 h (1% O2) + reoxygenation 24 h, 200 nM
[3] = oxygen condition: hypoxia 48 h (1% O2) + reoxygenation 24 h, 1000 nM
[4] = oxygen condition: hypoxia 48 h (1% O2) + reoxygenation 24 h, 5000 nM
[5] = oxygen condition: normoxia 72 h, 40 nM
[6] = oxygen condition: normoxia 72 h, 200 nM
[7] = oxygen condition: normoxia 72 h, 1000 nM
[8] = oxygen condition: normoxia 72 h, 5000 nM

SMILES	relative cell viability [1]	relative cell viability [2]	relative cell viability [3]	relative cell viability [4]	relative cell viability [5]	relative cell viability [6]	relative cell viability [7]	relative cell viability [8]
CC[C@H]1OC(=O)[C@H](C)[C@@H](O[C@H]2C[C@@](C)(OC)[C@@H](O)[C@H](C)O2)[C@H](C)[C@@H](O[C@@H]2O[C@H](C)C[C@H](N(C)C)[C@H]2O)[C@](C)(O)C[C@@H](C)CN(C)[C@H](C)[C@@H](O)[C@]1(C)O [Azithromycin]	109	103	99.3	59.1	105	96.2	102	41.1
NC(=O)CC[C@H](N)C(=O)O [L-Glutamine]	98.4	99.1	103	105	102	97.4	114	113
COC(=O)[C@@H]1CC2=CC(=O)CC[C@]2(C)[C@@]23O[C@@H]2C[C@@]2(C)[C@@H](CC[C@@]24CCC(=O)O4)[C@H]13 [Eplerenone]	102	103	101	103	107	107	108	104
CCC1(c2ccccc2)C(=O)NCNC1=O [Primidone]	101	105	110	95.7	104	103	98.6	106
O=NO [Sodium nitrite]	109	110	116	122	109	116	107	114
CCOC(=O)C1=C(C)NC(C)=C(C(=O)OCC)C1c1ccccc1/C=C/C(=O)OC(C)(C)C [Lacidipine]	109	102	100	102	106	104	106	106
COC(=O)[C@H](Cc1ccccc1)NC(=O)[C@@H](N)CC(=O)O [Aspartame]	100	98	103	106	96.5	102	100	98.1
O=C(CCNNC(=O)c1ccncc1)NCc1ccccc1 [Nialamide]	107	109	108	113	96.2	105	104	138
Cn1c([N+](=O)[O-])cnc1COC(N)=O [Ronidazole]	107	112	106	118	112	113	121	110
[I-].[K+] [Potassium iodide]	103	104	102	108	106	104	106	109
CCc1c2c(nc3ccc(OC(=O)N4CCC(N5CCCCC5)CC4)cc13)-c1cc3c(c(=O)n1C2)COC(=O)[C@]3(O)CC [Irinotecan HCl Trihydrate]	89	95.6	64.6	40.2	99	83.5	62.5	40.2
CN1CCC(OC(c2ccccc2)c2ccccc2)CC1 [Diphenylpyraline HCl]	102	96.9	99.3	110	96.9	103	102	100
COCCCOc1cc(C[C@@H](C[C@H](N)[C@@H](O)C[C@H](C(=O)NCC(C)(C)C(N)=O)C(C)C)C(C)C)ccc1OC [Aliskiren hemifumarate]	94.1	97.2	92.3	107	95.9	102	101	107
CCOC(=O)[C@H](CCc1ccccc1)N[C@@H](C)C(=O)N1Cc2cc(OC)c(OC)cc2C[C@H]1C(=O)O [Moexipril HCl]	105	102	107	67.2	100	98.2	90.7	64.1
CN(C)[C@@H](CCOc1cccc2ccccc12)c1ccccc1 [Dapoxetine hydrochloride]	96.3	102	99.8	89.2	101	103	104	76.3
C#C[C@]1(O)CC[C@H]2[C@@H]3CCc4cc(O)ccc4[C@H]3CC[C@@]21C [Ethinyl Estradiol]	104	104	105	107	107	105	108	110
CC(C)(C(=O)O)c1ccc(C(O)CCCN2CCC(C(O)(c3ccccc3)c3ccccc3)CC2)cc1 (stereo not given) [Fexofenadine HCl]	106	96.5	99.8	99.8	107	96.2	104	110
COc1cc2/c(=N/c3ccc(Br)cc3F)nc[nH]c2cc1OCC1CCN(C)CC1 [Vandetanib]	110	115	115	102	113	112	116	102
CN(C)CCCN1c2ccccc2CCc2ccccc21 [Imipramine HCl]	98.5	98.9	96.2	110	100	101	101	111
CC(C)c1nc(CN(C)C(=O)N[C@@H](CCN2CCOCC2)C(=O)N[C@H](CC[C@H](Cc2ccccc2)NC(=O)OCc2cncs2)Cc2ccccc2)cs1 [Cobicistat]	109	109	108	120	111	107	108	113

SMILES	relative cell viability [1]	relative cell viability [2]	relative cell viability [3]	relative cell viability [4]	relative cell viability [5]	relative cell viability [6]	relative cell viability [7]	relative cell viability [8]
OC[C@@H](O)[C@@H](O)[C@H](O)[C@H](O)CO [D-Mannitol]	102	86.9	113	113	106	98.9	108	87.3
CC(C)CC(N)=O [Isovaleramide]	96.1	91.3	96.4	112	96.3	90.2	87.8	104
Nc1nc2ccc(OC(F)(F)F)cc2s1 [Riluzole]	102	105	108	111	103	104	107	107
O=C(O)c1ccc(NC(=O)[C@H](Cc2ccc(O)cc2)NC(=O)c2ccccc2)cc1 [Bentiromide]	104	104	101	102	103	106	99.5	111
COc1cc2c(cc1OC)CC(=O)N(CCCN(C)C[C@H]1Cc3cc(OC)c(OC)cc31)CC2 [Ivabradine HCl]	108	106	107	106	105	106	102	106
NC(=O)c1cn(Cc2c(F)cccc2F)nn1 [Rufinamide]	103	106	109	112	106	106	111	112
COc1c2ccoc2cc2oc(=O)ccc12 [Bergapten]	101	104	107	109	99.2	96.6	109	103
C[C@H](CS)C(=O)N1CCC[C@H]1C(=O)O [Captopril]	108	103	105	109	105	97.2	106	113
Nc1nc(F)nc2c1ncn2[C@@H]1O[C@H](CO)[C@@H](O)[C@@H]1O [Fludarabine]	104	101	107	109	101	107	104	83.7
CC1=C(/C=C/C(C)=C/C=C/C(C)=C/C=C/C=C(C)/C=C/C=C(C)/C=C/C2=C(C)CCCC2(C)C)C(C)(C)CCC1 [Beta Carotene]	96.9	95.3	99.9	104	104	92.9	104	104
CN1CCN2c3ccccc3Cc3ccccc3C2C1 (stereo not given) [Mianserin hydrochloride]	74.7	97.7	84	107	63.6	92.5	98.1	111
CO[C@H]1C(=O)[C@]2(C)[C@@H](OC)C[C@H]3OC[C@@]3(OC(C)=O)[C@H]2[C@H](OC(=O)c2ccccc2)[C@]2(O)C[C@H](OC(=O)[C@H](O)[C@@H](NC(=O)OC(C)(C)C)c3ccccc3)C(C)=C1C2(C)C [Cabazitaxel]	32.1	34.3	39.6	36.6	24.7	27.2	26.8	29.7
C#C[C@]1(O)CC[C@H]2[C@@H]3CCc4cc(OC)ccc4[C@H]3CC[C@@]21C [Mestranol]	101	106	101	101	99.9	97.3	103	85.7
Nc1cccc2c1CN(C1CCC(=O)NC1=O)C2=O (stereo not given) [Lenalidomide]	108	110	109	111	113	117	117	114
CCCOc1ccc(C(=O)OCCN(CC)CC)cc1N [Proparacaine HCl]	88.3	98.9	97.8	107	103	92.4	78.4	106
CC(COc1ccccc1)N(CCCl)Cc1ccccc1 (stereo not given) [Phenoxybenzamine HCl]	101	97.6	93.1	95.4	101	101	91.5	107
CN1CC(=O)NC1=N [Creatinine]	105	104	106	114	102	97.3	100	108
CCOC(=O)C1=C(C)NC(C)=C(C(=O)OC)C1c1cccc([N+](=O)[O-])c1 (stereo not given) [Nitrendipine]	95.9	106	98.1	107	107	103	104	111
O=C1Cc2cc(CCN3CCN(c4nsc5ccccc45)CC3)c(Cl)cc2N1 [Ziprasidone hydrochloride]	105	101	106	102	107	98.2	104	98.4
CCCCCCCCCCC[C@@H](C[C@@H]1OC(=O)[C@H]1CCCCCC)OC(=O)[C@H](CC(C)C)NC=O [Orlistat]	104	115	94.9	107	108	112	102	103
